Results taken from article PMC7862700, “An all-to-all approach to the identification of sequence-specific readers for epigenetic DNA modifications on cytosine”.

Experiments:
Test in all cases: DAPPL (digital affinity profiling via proximity ligation, sequencing); 10 mM Tris-HCl pH 7.5, 50 mM NaCl, 1 mM DTT, 4% glycerol, room temperature, 30 min; GST-TFs on glutathione beads, 16-mer random dsDNA library, 0.1% formaldehyde crosslink after washing; high values mean tight binding
FLI1 = target: T1, FLI1 (Homo sapiens, UniProt Q01543 1-452); conditions: protein: recombinant; tags: N-terminal GST; dsDNA, one strand shown
T1 sequence: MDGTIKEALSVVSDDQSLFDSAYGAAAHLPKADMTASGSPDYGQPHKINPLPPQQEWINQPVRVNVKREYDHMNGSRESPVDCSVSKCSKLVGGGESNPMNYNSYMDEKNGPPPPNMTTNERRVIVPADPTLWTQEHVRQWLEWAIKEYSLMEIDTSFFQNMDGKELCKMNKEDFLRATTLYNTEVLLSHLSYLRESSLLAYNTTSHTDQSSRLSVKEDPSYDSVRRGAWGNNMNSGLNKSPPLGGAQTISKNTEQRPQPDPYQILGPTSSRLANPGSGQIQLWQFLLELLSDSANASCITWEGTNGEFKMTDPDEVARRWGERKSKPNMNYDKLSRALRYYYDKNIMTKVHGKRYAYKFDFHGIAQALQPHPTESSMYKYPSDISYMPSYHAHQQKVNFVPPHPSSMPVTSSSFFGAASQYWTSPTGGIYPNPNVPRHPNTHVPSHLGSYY
Method in brief: (§1)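 The binding signal reported is, for every hexamer, its read frequency for a factor over its read frequency for the tag-only sample. Reads came from pools of yeast-expressed, GST-fused human transcription factors on glutathione beads, barcoded with DNA and mixed with that sample, which were incubated with 200 nmole of a random double-stranded 16-mer DNA library in Tris/NaCl/DTT/glycerol buffer at room temperature for 30 min. After washing, the pools were crosslinked with 0.1% formaldehyde, proximity-ligated with BsaI/T4 ligase for 1 h at 37 °C, PCR-amplified and sequenced on an Illumina NextSeq500.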

ELK1 = target: T2, ELK1 (Homo sapiens, UniProt P19419 1-428); conditions: protein: recombinant; tags: N-terminal GST; dsDNA, one strand shown
T2 sequence: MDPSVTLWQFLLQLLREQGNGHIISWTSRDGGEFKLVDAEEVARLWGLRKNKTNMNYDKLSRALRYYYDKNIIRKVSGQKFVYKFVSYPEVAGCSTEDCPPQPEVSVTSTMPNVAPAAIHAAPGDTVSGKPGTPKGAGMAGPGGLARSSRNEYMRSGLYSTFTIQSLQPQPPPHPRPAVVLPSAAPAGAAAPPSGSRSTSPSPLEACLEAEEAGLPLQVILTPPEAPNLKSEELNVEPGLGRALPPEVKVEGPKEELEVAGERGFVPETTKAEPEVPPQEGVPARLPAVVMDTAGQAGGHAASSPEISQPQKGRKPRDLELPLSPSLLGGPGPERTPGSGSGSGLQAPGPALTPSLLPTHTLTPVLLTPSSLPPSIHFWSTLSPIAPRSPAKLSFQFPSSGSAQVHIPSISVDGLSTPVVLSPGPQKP
Method in brief: as §1

GABPA = target: T3, GABPA (Homo sapiens, UniProt Q06546 1-454); conditions: protein: recombinant; tags: N-terminal GST; dsDNA, one strand shown
T3 sequence: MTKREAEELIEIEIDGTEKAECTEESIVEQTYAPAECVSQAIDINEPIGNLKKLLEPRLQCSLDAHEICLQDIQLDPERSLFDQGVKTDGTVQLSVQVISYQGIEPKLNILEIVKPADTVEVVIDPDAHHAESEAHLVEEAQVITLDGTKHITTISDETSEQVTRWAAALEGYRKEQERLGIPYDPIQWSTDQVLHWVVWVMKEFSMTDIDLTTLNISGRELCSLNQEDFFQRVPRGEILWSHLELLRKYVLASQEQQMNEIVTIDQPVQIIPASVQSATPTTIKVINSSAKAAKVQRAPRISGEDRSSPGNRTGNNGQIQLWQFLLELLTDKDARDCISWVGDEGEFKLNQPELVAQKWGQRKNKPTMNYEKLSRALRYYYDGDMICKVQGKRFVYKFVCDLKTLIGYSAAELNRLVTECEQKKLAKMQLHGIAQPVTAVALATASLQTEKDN
Method in brief: as §1

ERG = target: T4, ERG (Homo sapiens, UniProt P11308 1-479); conditions: protein: recombinant; tags: N-terminal GST; dsDNA, one strand shown
T4 sequence: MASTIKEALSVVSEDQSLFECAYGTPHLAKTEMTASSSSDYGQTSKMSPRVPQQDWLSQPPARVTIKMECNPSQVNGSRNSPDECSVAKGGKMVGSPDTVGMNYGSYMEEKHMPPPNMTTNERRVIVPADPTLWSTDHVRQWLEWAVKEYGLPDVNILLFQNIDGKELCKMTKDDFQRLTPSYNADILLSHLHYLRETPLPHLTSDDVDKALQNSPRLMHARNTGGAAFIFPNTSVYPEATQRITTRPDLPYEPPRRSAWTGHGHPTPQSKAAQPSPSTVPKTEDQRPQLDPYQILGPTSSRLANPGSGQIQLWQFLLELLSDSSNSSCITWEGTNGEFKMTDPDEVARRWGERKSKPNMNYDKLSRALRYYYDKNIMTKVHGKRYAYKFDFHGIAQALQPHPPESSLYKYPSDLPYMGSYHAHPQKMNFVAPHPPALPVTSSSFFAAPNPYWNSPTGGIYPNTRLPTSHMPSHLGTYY
Method in brief: as §1

ELF1 = ELF1 (Homo sapiens, UniProt P32519 1-619); conditions: protein: recombinant; tags: N-terminal GST; dsDNA, one strand shown
Method in brief: as §1

EHF = target: T5, EHF (Homo sapiens, UniProt Q9NZC4 1-300); conditions: protein: recombinant; tags: N-terminal GST; dsDNA, one strand shown
T5 sequence: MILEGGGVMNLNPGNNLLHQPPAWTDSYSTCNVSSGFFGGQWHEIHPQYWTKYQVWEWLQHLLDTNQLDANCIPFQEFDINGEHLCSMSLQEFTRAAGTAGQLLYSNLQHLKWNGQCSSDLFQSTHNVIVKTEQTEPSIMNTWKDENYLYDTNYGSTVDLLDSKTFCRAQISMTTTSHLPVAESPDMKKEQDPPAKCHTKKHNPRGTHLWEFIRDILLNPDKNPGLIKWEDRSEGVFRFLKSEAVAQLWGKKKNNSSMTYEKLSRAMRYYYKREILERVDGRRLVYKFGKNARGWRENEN
Method in brief: as §1

SPI1 = SPI1 (Homo sapiens, UniProt P17947 1-270); conditions: protein: recombinant; tags: N-terminal GST; dsDNA, one strand shown
Method in brief: as §1

SPIB = SPIB (Homo sapiens, UniProt Q01892 1-262); conditions: protein: recombinant; tags: N-terminal GST; dsDNA, one strand shown
Method in brief: as §1

ELK3 = target: T6, ELK3 (Homo sapiens, UniProt P41970 1-407); conditions: protein: recombinant; tags: N-terminal GST; dsDNA, one strand shown
T6 sequence: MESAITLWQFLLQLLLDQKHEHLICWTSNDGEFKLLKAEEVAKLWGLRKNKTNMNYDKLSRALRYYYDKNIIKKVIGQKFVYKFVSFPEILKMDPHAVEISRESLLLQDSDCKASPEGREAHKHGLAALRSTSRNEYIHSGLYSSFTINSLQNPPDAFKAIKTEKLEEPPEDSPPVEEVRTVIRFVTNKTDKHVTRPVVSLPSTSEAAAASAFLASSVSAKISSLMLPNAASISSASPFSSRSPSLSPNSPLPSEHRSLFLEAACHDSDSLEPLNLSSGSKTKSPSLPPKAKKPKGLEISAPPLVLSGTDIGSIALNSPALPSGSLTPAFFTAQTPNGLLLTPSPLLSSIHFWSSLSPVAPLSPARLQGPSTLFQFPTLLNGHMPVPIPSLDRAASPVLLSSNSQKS
Method in brief: as §1

FEV = target: T7, FEV (Homo sapiens, UniProt Q99581 1-238); conditions: protein: recombinant; tags: N-terminal GST; dsDNA, one strand shown
T7 sequence: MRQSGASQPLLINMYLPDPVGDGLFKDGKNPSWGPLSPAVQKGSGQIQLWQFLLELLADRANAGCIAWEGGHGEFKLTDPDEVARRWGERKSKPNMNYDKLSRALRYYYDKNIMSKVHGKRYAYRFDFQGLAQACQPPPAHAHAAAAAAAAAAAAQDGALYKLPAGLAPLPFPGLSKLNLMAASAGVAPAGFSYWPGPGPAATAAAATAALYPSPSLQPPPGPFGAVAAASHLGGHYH
Method in brief: as §1

ETV5 = ETV5 (Homo sapiens, UniProt P41161 1-510); conditions: protein: recombinant; tags: N-terminal GST; dsDNA, one strand shown
Method in brief: as §1

HSF1 = HSF1 (Homo sapiens, UniProt Q00613 1-529); conditions: protein: recombinant; tags: N-terminal GST; chain copies: 3; dsDNA, one strand shown
Method in brief: as §1

SPIC = target: T8, SPIC (Homo sapiens, UniProt Q8N5J4 1-248); conditions: protein: recombinant; tags: N-terminal GST; dsDNA, one strand shown
T8 sequence: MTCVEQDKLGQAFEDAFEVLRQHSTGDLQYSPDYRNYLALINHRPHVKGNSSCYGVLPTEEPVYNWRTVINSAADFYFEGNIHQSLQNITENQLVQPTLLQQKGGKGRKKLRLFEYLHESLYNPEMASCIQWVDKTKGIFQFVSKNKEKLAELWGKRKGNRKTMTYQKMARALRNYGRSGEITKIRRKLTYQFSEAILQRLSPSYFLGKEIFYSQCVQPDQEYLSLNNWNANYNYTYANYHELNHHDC
Method in brief: as §1

ELF4 = ELF4 (Homo sapiens, UniProt Q99607 1-663); conditions: protein: recombinant; tags: N-terminal GST; dsDNA, one strand shown
Method in brief: as §1

ELK4 = target: T9, ELK4 (Homo sapiens, UniProt P28324-2 1-405); conditions: protein: recombinant; tags: N-terminal GST; dsDNA, one strand shown
T9 sequence: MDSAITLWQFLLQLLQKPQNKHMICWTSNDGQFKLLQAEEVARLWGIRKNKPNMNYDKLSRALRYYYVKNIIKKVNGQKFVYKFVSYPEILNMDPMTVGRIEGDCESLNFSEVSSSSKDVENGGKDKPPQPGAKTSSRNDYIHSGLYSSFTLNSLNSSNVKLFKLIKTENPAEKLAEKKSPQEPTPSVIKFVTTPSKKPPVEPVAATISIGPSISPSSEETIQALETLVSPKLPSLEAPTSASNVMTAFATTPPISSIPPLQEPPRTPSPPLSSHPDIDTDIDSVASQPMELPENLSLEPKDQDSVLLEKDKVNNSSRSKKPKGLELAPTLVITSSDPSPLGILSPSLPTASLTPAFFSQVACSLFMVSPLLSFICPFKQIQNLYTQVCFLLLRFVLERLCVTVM
Method in brief: as §1

ETV2 = target: T10, ETV2 (Homo sapiens, UniProt O00321 1-342); conditions: protein: recombinant; tags: N-terminal GST; dsDNA, one strand shown
T10 sequence: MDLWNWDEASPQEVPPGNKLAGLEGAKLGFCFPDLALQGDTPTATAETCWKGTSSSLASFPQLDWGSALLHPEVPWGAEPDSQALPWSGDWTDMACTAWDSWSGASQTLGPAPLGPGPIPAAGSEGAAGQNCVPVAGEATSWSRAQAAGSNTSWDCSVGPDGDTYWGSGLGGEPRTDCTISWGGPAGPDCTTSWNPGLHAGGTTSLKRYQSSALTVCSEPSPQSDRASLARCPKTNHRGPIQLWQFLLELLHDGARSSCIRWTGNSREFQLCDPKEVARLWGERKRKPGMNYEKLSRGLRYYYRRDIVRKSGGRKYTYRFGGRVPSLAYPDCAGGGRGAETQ
Method in brief: as §1

ELF3 = target: T11, ELF3 (Homo sapiens, UniProt P78545 1-371); conditions: protein: recombinant; tags: N-terminal GST; dsDNA, one strand shown
T11 sequence: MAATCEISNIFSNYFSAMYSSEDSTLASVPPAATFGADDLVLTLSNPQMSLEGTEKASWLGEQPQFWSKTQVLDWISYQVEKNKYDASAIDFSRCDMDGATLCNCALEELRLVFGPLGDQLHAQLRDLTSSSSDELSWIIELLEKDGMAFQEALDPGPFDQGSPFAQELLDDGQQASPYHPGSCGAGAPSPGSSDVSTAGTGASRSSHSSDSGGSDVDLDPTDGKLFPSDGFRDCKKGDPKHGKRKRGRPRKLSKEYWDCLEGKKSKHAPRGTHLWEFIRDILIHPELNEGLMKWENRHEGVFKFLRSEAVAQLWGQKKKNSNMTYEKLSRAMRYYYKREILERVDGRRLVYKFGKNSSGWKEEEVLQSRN
Method in brief: as §1

CRX = CRX (Homo sapiens, UniProt O43186 1-299); conditions: protein: recombinant; tags: N-terminal GST; dsDNA, one strand shown
Method in brief: as §1

ETV1 = ETV1 (Homo sapiens, UniProt P50549 1-477); conditions: protein: recombinant; tags: N-terminal GST; dsDNA, one strand shown
Method in brief: as §1

Chain of SPIB (Q01892 whole entry): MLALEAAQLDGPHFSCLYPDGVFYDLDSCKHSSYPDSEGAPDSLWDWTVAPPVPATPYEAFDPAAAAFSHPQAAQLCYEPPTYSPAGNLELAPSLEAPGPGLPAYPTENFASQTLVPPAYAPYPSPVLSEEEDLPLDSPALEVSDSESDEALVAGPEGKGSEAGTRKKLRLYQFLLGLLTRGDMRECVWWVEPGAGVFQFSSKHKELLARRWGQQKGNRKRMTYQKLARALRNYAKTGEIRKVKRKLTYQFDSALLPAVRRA
Chain of ELF1 (P32519 whole entry): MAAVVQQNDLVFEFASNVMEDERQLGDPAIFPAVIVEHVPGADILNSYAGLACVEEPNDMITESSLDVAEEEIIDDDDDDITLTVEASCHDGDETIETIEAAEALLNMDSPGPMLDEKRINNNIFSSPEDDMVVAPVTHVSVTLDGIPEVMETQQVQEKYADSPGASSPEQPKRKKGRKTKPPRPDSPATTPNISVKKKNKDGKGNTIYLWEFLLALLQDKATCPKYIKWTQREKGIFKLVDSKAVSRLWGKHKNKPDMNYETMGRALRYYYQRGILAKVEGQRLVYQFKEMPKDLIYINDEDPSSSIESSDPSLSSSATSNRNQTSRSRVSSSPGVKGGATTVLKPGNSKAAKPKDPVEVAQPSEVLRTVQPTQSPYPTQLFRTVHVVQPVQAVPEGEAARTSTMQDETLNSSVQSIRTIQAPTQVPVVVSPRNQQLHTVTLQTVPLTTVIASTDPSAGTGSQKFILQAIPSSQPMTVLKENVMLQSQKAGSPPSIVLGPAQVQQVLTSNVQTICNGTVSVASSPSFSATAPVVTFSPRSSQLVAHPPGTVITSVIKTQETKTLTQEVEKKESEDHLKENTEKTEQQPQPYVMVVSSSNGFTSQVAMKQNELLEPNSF
Chain of ETV5 (P41161 whole entry): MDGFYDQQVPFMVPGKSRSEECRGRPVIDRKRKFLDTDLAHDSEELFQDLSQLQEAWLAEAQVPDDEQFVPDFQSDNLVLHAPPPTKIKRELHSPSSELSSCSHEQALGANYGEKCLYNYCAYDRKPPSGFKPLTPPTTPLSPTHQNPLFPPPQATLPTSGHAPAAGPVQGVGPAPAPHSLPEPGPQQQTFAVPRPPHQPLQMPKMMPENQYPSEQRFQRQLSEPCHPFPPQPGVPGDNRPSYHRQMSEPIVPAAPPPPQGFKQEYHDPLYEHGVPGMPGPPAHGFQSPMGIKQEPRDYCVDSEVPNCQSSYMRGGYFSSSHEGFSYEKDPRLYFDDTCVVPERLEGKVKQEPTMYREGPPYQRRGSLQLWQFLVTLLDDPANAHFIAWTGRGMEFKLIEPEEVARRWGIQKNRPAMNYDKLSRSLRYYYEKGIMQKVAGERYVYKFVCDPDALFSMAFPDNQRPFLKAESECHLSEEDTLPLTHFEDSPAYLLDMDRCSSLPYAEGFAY
Chain of HSF1 (Q00613 whole entry): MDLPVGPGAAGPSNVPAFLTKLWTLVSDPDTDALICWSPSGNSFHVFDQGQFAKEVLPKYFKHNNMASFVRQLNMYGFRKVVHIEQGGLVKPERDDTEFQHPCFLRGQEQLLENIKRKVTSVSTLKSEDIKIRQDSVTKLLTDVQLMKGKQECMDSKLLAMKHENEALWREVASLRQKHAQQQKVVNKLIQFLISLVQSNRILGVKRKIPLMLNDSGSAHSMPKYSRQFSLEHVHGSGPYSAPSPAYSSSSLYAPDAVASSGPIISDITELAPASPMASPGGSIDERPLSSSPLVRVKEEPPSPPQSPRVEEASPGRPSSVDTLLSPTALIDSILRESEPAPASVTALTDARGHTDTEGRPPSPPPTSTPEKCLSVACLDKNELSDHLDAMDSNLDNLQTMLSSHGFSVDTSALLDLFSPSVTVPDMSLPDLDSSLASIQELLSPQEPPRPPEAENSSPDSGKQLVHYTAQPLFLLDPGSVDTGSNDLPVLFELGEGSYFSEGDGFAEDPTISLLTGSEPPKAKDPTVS
Chain of ELF4 (Q99607 whole entry): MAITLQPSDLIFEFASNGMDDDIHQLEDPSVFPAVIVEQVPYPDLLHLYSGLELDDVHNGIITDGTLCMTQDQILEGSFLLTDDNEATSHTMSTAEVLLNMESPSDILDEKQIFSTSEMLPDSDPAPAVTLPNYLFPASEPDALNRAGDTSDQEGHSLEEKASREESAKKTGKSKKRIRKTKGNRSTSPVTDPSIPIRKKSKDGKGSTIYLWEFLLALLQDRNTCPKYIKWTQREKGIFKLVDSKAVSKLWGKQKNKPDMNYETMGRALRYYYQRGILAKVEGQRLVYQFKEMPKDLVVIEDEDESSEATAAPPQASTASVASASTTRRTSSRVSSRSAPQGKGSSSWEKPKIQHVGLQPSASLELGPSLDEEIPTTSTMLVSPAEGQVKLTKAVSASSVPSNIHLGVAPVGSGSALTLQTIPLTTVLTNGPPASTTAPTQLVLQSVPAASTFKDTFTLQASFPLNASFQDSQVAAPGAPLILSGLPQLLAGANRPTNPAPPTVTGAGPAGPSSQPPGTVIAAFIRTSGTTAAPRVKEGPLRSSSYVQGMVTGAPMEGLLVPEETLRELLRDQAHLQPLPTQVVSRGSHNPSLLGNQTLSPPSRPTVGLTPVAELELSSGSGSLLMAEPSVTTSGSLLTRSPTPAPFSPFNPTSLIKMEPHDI
Chain of CRX (O43186 whole entry): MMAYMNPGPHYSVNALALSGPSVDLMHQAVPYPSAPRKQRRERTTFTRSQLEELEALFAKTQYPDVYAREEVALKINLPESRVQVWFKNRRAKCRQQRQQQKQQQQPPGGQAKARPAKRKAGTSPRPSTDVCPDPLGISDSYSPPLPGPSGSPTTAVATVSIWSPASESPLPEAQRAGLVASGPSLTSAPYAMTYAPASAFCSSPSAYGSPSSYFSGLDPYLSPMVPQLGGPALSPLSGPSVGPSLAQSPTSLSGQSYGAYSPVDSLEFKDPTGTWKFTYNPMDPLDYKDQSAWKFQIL
Chain of ETV1 (P50549 whole entry): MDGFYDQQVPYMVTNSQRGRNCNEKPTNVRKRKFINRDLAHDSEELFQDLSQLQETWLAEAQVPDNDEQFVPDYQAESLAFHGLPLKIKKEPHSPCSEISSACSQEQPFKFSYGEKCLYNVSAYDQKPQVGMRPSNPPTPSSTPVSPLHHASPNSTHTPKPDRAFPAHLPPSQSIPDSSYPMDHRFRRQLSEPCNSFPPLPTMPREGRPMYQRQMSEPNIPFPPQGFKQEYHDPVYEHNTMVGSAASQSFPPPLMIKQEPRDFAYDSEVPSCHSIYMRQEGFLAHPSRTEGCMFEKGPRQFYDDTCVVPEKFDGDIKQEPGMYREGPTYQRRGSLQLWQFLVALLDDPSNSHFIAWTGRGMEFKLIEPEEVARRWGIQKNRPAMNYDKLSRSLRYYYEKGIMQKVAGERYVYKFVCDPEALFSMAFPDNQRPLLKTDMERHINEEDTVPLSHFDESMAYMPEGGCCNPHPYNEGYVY

TATTAC
binding signal (FLI1): 1.24 fold enrichment (6-mer frequency, TF over GST control) | binding signal (ELK1): 1.2 fold enrichment (6-mer frequency, TF over GST control) | binding signal (GABPA): 1.09 fold enrichment (6-mer frequency, TF over GST control) | binding signal (ERG): 1.16 fold enrichment (6-mer frequency, TF over GST control) | binding signal (ELF1): 1.19 fold enrichment (6-mer frequency, TF over GST control) | binding signal (EHF): 1.19 fold enrichment (6-mer frequency, TF over GST control) | binding signal (SPI1): 1.12 fold enrichment (6-mer frequency, TF over GST control) | binding signal (SPIB): 1.21 fold enrichment (6-mer frequency, TF over GST control) | binding signal (ELK3): 1.16 fold enrichment (6-mer frequency, TF over GST control) | binding signal (FEV): 1.16 fold enrichment (6-mer frequency, TF over GST control) | binding signal (ETV5): 1.28 fold enrichment (6-mer frequency, TF over GST control) | binding signal (HSF1): 1.33 fold enrichment (6-mer frequency, TF over GST control) | binding signal (SPIC): 1.24 fold enrichment (6-mer frequency, TF over GST control) | binding signal (ELF4): 1.2 fold enrichment (6-mer frequency, TF over GST control) | binding signal (ELK4): 1.31 fold enrichment (6-mer frequency, TF over GST control) | binding signal (ETV2): 1.27 fold enrichment (6-mer frequency, TF over GST control) | binding signal (ELF3): 1.16 fold enrichment (6-mer frequency, TF over GST control) | binding signal (CRX): 1.79 fold enrichment (6-mer frequency, TF over GST control) | binding signal (ETV1): 1.27 fold enrichment (6-mer frequency, TF over GST control)
